Laboratory results taken from PubChem BioAssay (Tox21).
Records with an inconclusive call do not appear. Calls of active or inactive are those of the source. Unless noted, calls follow the shape of the dose curve; as a rule, active = well fitted curve in the direction sought with a large enough effect in the repeat runs; inconclusive = weak or mixed curves; inactive = no such curve, though single readings can be large; an effect the other way counts as inactive or inconclusive.

Columns and labels:
[1] = qHTS assay to identify small molecule antagonists of the vitamin D receptor (VDR) signaling pathway - cell viability counter screen (AID 743225); also: % is scaled to controls: 0 for no effect and ±100 for the full control effect; nearly all actives have a fitted effect of over 50% in size
How it was run: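 In this counter screen, VDR-bla HEK 293T cells receive test compound plus 3 nM final calcitriol for 16 h at 37C. Room-temperature steps of 2 h with the beta-lactamase substrate, then 30 min with CellTiter-Glo, precede the luminescence read.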

[2] = qHTS assay to identify small molecule agonists of the NFkB signaling pathway (AID 1159509; active = well fitted curve in the direction sought with a large enough effect in the signal ratio in the repeat runs, not every such curve was filed as active; the % refers to the signal ratio; also: series mostly up to about 61 µM; % is scaled to controls: 0 for no effect and ±100 for the full control effect)
How it was run: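 Beta-lactamase reporter assay run in quantitative high-throughput format on an NF-kB-responsive ME-180 line, with 5 hr compound treatment and a FRET-based blue/green fluorescence readout.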

[3] = qHTS assay to identify small molecule agonists of the NFkB signaling pathway - cell viability counter screen (AID 1159515; calls by dose curve; also: series mostly up to about 61 µM; % is scaled to controls: 0 for no effect and ±100 for the full control effect; nearly all actives have a fitted effect of over 55% in size)
How it was run: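 Read by CellTiter-Glo luminescence (30 min, room temperature) in the wells also used for the beta-lactamase FRET read. ME-180 NFkB-bla cells at 2,000 per well were plated overnight, then exposed to compound for 5 hr at 37 C.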

[4] = qHTS assay to identify small molecule agonists of the endoplasmic reticulum stress response signaling pathway (AID 1159516; active = well fitted activation curve with a large enough effect in the signal ratio in the repeat runs, not every such curve was filed as active; the % refers to the signal ratio; also: % is scaled to controls: 0 for no effect and ±100 for the full control effect)
How it was run: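 Ratiometric FRET readout (405 nm excitation; 460 and 530 nm emission) of a beta-lactamase gene driven by the ER stress response element, after 2 hr substrate loading. HeLa ESRE-bla cells were seeded overnight and treated with compounds for only 5 hr at 37 C.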

[5] = qHTS assay to identify small molecule agonists of the endoplasmic reticulum stress response signaling pathway - cell viability counter screen (AID 1159517; calls by dose curve; also: series mostly up to about 61 µM; % is scaled to controls: 0 for no effect and ±100 for the full control effect; nearly all actives have a fitted effect of over 50% in size)
How it was run: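 Cytotoxicity of test compounds toward ESRE-bla HeLa cells was assessed after 5 hr exposure. The luminescent CellTiter-Glo signal was measured 30 min after reagent addition.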

[6] = qHTS assay to identify small molecule antagonists of the retinoid-related orphan receptor gamma (ROR-gamma) signaling pathway - cell viability counter screen (AID 1159520); also: % is scaled to controls: 0 for no effect and ±100 for the full control effect; nearly all actives have a fitted effect of over 50% in size
How it was run: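 Tet-on ROR gamma CHO cells (1,000/well) were plated 4 hr, given compounds in DMSO for 2 hr at 37 C, then induced with 1 uM final doxycycline for 16 hr. Viability was read as ATP by CellTiter-Glo luminescence after 30 min.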

[7] = qHTS assay to identify small molecule agonists of the AP-1 signaling pathway - cell viability counter screen (AID 1159525; calls by dose curve; also: nearly all actives have a fitted effect of over 55% in size)
How it was run: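 Each titration point was normalised to DMSO and tetra n-octyl ammonium bromide controls. The read was Cell Titer Glo luminescence after 30 min at RT, following 5 h compound exposure of ME-180 AP-1-bla cells at 37 °C.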

[8] = qHTS assay to identify small molecule agonists of the AP-1 signaling pathway (AID 1159526; calls by dose curve; also: % is scaled to controls: 0 for no effect and ±100 for the full control effect)
[9] = qHTS assay to identify small molecule agonists of the RXR signaling pathway - cell viability counter screen (AID 1159529);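 also: HEK 293T cells carrying an RXR-alpha UAS beta-lactamase reporter; series mostly up to about 77 µM; % is scaled to controls: 0 for no effect and ±100 for the full control effect; nearly all actives have a fitted effect of over 50% in size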
How it was run: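 Viability read-out for the RXR-alpha agonist qHTS: luminescent CellTiter-Glo signal after 30 min at RT. HEK 293T bla reporter cells, 2% charcoal-stripped FBS, 16 hr compound incubation; tetraoctyl ammonium bromide as cytotoxic control.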

[10] = qHTS assay to identify small molecule antagonists of the retinoid acid receptor (RAR) signaling pathway - cell viability counter screen (AID 1159551); also: % is scaled to controls: 0 for no effect and ±100 for the full control effect; nearly all actives have a fitted effect of over 35% in size
How it was run: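 Cytotoxicity counter screen: ATP content quantified by CellTiter-Glo luminescence in C3RL4 cells treated 6 hr at 37 C with compound and retinol (1 uM final). Cells plated at 1,000/well and cultured overnight before dosing.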

[11] = qHTS assay to identify small molecule antagonists of the retinoic acid receptor (RAR) signaling pathway (AID 1159552)
How it was run: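 Using a RARE-driven luciferase construct in C3RL4 cells, retinol at 1 uM final provided the agonist stimulus while compounds were co-applied. After 6 hours at 37 C, luminescence was recorded to flag inhibitors of retinol signaling.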

[12] = qHTS assay to identify small molecule agonists of the retinoic acid receptor (RAR) signaling pathway (AID 1159553); also: potency is read from the fitted curve at half-maximal effect
How it was run: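 Luminescence was measured 30 min after luciferase reagent addition at room temperature. Before that, C3RL4 reporter cells (1,000 per well, plated overnight) were treated with compound for 6 hr at 37 C and 5% CO2.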

[13] = target: Retinoic acid receptor RXR-alpha (Homo sapiens) (UniProt P19793); assay: qHTS assay to identify small molecule agonists of the RXR signaling pathway (AID 1159527; calls by dose curve; also: % is scaled to controls: 0 for no effect and ±100 for the full control effect; nearly all actives have a fitted effect of over 35% in size)
How it was run: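 Fluorescence ratio readout (460 vs 530 nm) from GeneBLAzer RXR-alpha HEK 293T cells after 16 hr compound treatment; cells seeded 5 hr beforehand in low-serum, charcoal-stripped medium.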

[14] = qHTS assay to identify small molecule antagonists of the estrogen related receptor (ERR) signaling pathway - cell viability counter screen (AID 1224818);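 also: series mostly up to about 46 µM; viability measured after 17.5 h of compound exposure; % is scaled to controls: 0 for no effect and ±100 for the full control effect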
How it was run: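 Cytotoxicity counter screen: fluorescence from CellTiter-Fluor, added after 17.5 h compound exposure at 37 C and read 30 min later. ERR cell line seeded at 2,000 cells/well, preincubated 6 h before dosing.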

[15] = qHTS assay to identify small molecule antagonists of the estrogen related receptor (ERR) signaling pathway (AID 1224819)
How it was run: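 LOPAC library screened for antagonism as reduced One-Glo luminescence in ERR reporter cells (2,000/well). Compounds were added after 6 h pre-incubation and left 18 h at 37C; reading followed a 30 min room-temperature reagent step.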

[16] = qHTS assay to identify small molecule agonists of the estrogen related receptor (ERR) signaling pathway (AID 1224820); also: % is scaled to controls: 0 for no effect and ±100 for the full control effect
How it was run: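 Following a 6 h settling period, 2,000 ERR cells per well receive DMSO-dissolved compounds by pin tool and incubate 18 h at 37 C; agonist activity is scored from One-Glo luminescence read 30 min post-addition.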

[17] = system: estrogen-related receptor alpha (ERRalpha) with PGC-1alpha coactivator, human; assay: qHTS assay to identify small molecule antagonists of the estrogen related receptor signaling pathway with the pleiotropic PPARgamma coactivator (PGC) (AID 1224821; calls by dose curve)
How it was run: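 Screening used NTP's PGC/ERR cells, dosed via pin tool with compound in DMSO alongside positive and negative controls. After 18 h at 37 C, One-Glo reagent sat 30 min at room temperature before luminescence detection.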

[18] = qHTS assay to identify small molecule antagonists of the estrogen related receptor signaling pathway with the pleiotropic PPARgamma coactivator (PGC) cell viability counter screen (AID 1224822)
How it was run: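 Viability counter-screen read by fluorescence intensity after 30 min with CellTiter-Fluor at 37 C; PGC/ERR reporter cells were exposed to compounds for 17.5 h at 37 C following a 6 h preincubation.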

[19] = qHTS assay to identify small molecule agonists of the estrogen related receptor signaling pathway with the pleiotropic PPARgamma coactivator (PGC) (AID 1224823); also: % is scaled to controls: 0 for no effect and ±100 for the full control effect
How it was run: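 In this quantitative high-throughput screen, an 18 h, 37 C treatment of PGC/ERR cells with compounds in DMSO preceded a One-Glo luminescence read taken after 30 min at room temperature.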

[20] = target: Nuclear receptor ROR-gamma (Homo sapiens) (UniProt P51449); assay: qHTS assay to identify small molecule antagonists of the retinoid-related orphan receptor gamma (ROR-gamma) signaling pathway (AID 1159521)
How it was run: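 Screening format: cell-based luciferase reporter in CHO cells with doxycycline-inducible RORγ. Compound pre-exposure lasts 2 h, doxycycline is 1 uM final, induction runs 16 h at 37 C, and ONE-Glo luminescence is read.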

Sequence of Retinoic acid receptor RXR-alpha (Homo sapiens) (P19793 whole entry, looked up): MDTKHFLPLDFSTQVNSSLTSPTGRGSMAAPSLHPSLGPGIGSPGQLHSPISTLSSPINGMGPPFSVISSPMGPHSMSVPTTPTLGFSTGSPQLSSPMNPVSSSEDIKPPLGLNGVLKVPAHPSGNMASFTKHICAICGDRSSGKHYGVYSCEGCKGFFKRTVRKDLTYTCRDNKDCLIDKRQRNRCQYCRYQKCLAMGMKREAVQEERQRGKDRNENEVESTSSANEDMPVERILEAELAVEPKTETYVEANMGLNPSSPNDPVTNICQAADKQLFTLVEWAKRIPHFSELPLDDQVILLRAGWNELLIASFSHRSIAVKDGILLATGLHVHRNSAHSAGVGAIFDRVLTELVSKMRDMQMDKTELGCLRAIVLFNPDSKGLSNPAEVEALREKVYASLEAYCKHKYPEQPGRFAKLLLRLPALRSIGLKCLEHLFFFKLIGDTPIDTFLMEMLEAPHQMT

FC(F)(F)C(Cl)(Cl)Cl
inactive: Potency [1] | outcome [2] | outcome [3] | outcome [4] | outcome [5] | Potency [6] | outcome [7] | Potency [8] | Potency [9] | outcome [10] | Potency [11] | Potency [12]

CCCCC(CC)COC(=O)COc1cc(Cl)c(Cl)cc1Cl (stereo not drawn)
inactive: Potency [1] | outcome [2] | outcome [3] | outcome [4] | outcome [5] | Potency [6] | outcome [7] | Potency [8] | Potency [13] | outcome [10] | Potency [11] | Potency [12]

Cn1cnc2c(F)c(Nc3ccc(Br)cc3Cl)c(C(=O)NOCCO)cc21
inactive: Potency [1] | outcome [2] | outcome [3] | outcome [4] | outcome [5] | Potency [6] | outcome [7] | Potency [8] | Potency [9] | outcome [10] | Potency [11] | Potency [12]

NCCC(O)(P(=O)(O)O)P(=O)(O)O
inactive: Potency [1] | outcome [2] | outcome [3] | outcome [4] | outcome [5] | Potency [6] | outcome [7] | Potency [8] | Potency [13] | outcome [10] | Potency [11] | Potency [12]

CCC(=O)Nc1ccc(O)cc1
inactive: Potency [1] | outcome [2] | outcome [3] | outcome [4] | outcome [5] | Potency [6] | outcome [7] | Potency [8] | Potency [13] | outcome [10] | Potency [11] | Potency [12]

COC(=O)c1ccc(OC)cc1
inactive: Potency [1] | outcome [2] | outcome [3] | outcome [4] | outcome [5] | Potency [6] | outcome [7] | Potency [8] | Potency [9] | outcome [10] | Potency [11] | Potency [12]

CCc1nnc(NS(=O)(=O)c2ccc(N)cc2)s1
inactive: Potency [1] | outcome [2] | outcome [3] | outcome [4] | outcome [5] | Potency [6] | outcome [7] | Potency [8] | Potency [13] | outcome [10] | Potency [12]

FC(F)(F)C(F)(F)C(F)(F)C(F)(F)C(F)(F)C(F)(F)C(F)(F)C(F)(F)Br
inactive: Potency [1] | outcome [2] | outcome [3] | outcome [4] | outcome [5] | Potency [6] | outcome [7] | Potency [8] | Potency [13] | outcome [10] | Potency [12]

CC(C)CCCCCCc1ccc(OCCOCCO)cc1
inactive: Potency [1] | outcome [2] | outcome [3] | outcome [4] | outcome [5] | Potency [6] | outcome [7] | Potency [8] | Potency [9] | outcome [10] | Potency [11] | Potency [12]

OCc1ccccc1O
inactive: Potency [1] | outcome [2] | outcome [3] | outcome [4] | outcome [5] | Potency [6] | outcome [7] | Potency [8] | Potency [9] | outcome [10] | Potency [11] | Potency [12]

COC(=O)C(C)O (stereo not drawn)
inactive: Potency [1] | outcome [2] | outcome [3] | outcome [4] | outcome [5] | Potency [6] | outcome [7] | Potency [8] | Potency [9] | outcome [10] | Potency [11] | Potency [12]

CC(=O)OC1C2(C)CCC(C2)C1(C)C (stereo not drawn)
inactive: Potency [1] | outcome [2] | outcome [3] | outcome [4] | outcome [5] | Potency [6] | outcome [7] | Potency [8] | Potency [9] | outcome [10] | Potency [11] | Potency [12]

Cc1ccsc1C(=CCCN1CCC[C@@H](C(=O)O)C1)c1sccc1C
inactive: Potency [1] | outcome [2] | outcome [3] | outcome [4] | outcome [5] | Potency [6] | outcome [7] | Potency [8] | Potency [9] | outcome [10] | Potency [11] | Potency [12]

CC(C)C(=O)OCC(C)(C)C(O)C(C)C (stereo not drawn)
inactive: Potency [1] | outcome [2] | outcome [3] | outcome [4] | outcome [5] | Potency [6] | Potency [8] | Potency [9] | outcome [10] | Potency [11] | Potency [12]

CC1(C)O[C@@H]2C[C@H]3[C@@H]4CCC5=CC(=O)CC[C@]5(C)[C@@]4(F)[C@@H](O)C[C@]3(C)[C@]2(C(=O)CCl)O1
inactive: outcome [2] | outcome [3] | outcome [4] | outcome [5] | Potency [6] | outcome [7] | outcome [10] | Potency [12]

CC(C)C[C@H](NC(=O)OCC1c2ccccc2-c2ccccc21)C(=O)O
active: Potency [12] 1.72 µM
inactive: Potency [1] | outcome [2] | outcome [3] | outcome [4] | outcome [5] | Potency [6] | outcome [7] | Potency [9] | outcome [10] | Potency [11]

O=C1CCN(c2ccccc2)N1
inactive: outcome [2] | outcome [3] | outcome [4] | outcome [5] | Potency [6] | outcome [7] | Potency [13] | Potency [9] | outcome [10] | Potency [11] | Potency [12]

O=C(O)CN(CCN(CC(=O)O)CC(=O)O)CCN(CC(=O)O)CC(=O)O
inactive: Potency [1] | outcome [2] | outcome [3] | outcome [4] | outcome [5] | activity, negative = cytotoxicity [6] 4.04% [at 19 µM] | activation [8] -0.136% [at 15.8 µM] | activation [13] 6.5% [at 15.8 µM] | activity change, negative = cytotoxicity [9] 2.65% [at 15.8 µM] | activity change, negative = cytotoxicity [10] 4.77% [at 19 µM] | activity, negative = inhibition [11] -10.7% [at 19 µM] | Potency [12] | outcome [14] | outcome [15] | outcome [16] | outcome [17] | outcome [18] | outcome [19]

CCN(CC)CC1CCCCN1CC(=O)N1c2ccccc2C(=O)Nc2cccnc21 (stereo not drawn)
inactive: Potency [1] | outcome [2] | outcome [3] | outcome [5] | Potency [6] | Potency [20] | outcome [7] | Potency [13] | Potency [9] | outcome [10] | Potency [11]

CN1CCN(N)CC1
inactive: Potency [1] | outcome [2] | outcome [3] | outcome [4] | outcome [5] | Potency [6] | Potency [8] | Potency [13] | Potency [9] | outcome [10] | Potency [11] | Potency [12]

ClC(Cl)Cl
inactive: Potency [1] | outcome [2] | outcome [3] | outcome [4] | outcome [5] | Potency [6] | Potency [9] | outcome [10] | Potency [11]

CC(C)O
inactive: Potency [1] | outcome [2] | outcome [3] | outcome [4] | outcome [5] | Potency [6] | Potency [9] | outcome [10]
